From ChEMBL document CHEMBL5308504, “Tm Shift (DSF) assay results for EUbOPEN Chemogenomics Library” (2023)
Several values for one entry are separate records, joined by “and”; a condition that tells them apart may be missing. Equal values may be shown once.

How the values were obtained:
Details in all cases: Compound concentration 20.0 uM, Protein concentration 2.0 uM, Result type QC Liability
[1] = target: Tyrosine-protein kinase ABL1 (Homo sapiens) (UniProt P00519)
[2] = target: Cyclin-dependent kinase 2 (Homo sapiens) (UniProt P24941)
[3] = target: Casein kinase I isoform delta (Homo sapiens) (UniProt P48730)
Casein kinase I isoform delta (Homo sapiens), sequence (P48730 whole entry, looked up, canonical isoform): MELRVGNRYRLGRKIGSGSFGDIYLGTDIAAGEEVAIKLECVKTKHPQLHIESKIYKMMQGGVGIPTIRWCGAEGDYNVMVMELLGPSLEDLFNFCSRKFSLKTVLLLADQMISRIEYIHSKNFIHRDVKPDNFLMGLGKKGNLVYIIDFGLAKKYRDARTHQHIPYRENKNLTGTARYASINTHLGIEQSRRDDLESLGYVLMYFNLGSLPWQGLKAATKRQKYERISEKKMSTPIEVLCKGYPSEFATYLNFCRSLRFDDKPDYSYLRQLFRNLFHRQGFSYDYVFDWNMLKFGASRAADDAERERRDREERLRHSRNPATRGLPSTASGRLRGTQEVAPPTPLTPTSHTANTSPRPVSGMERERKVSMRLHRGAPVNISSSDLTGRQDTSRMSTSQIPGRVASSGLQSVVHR

[4] = target: Glycogen synthase kinase-3 beta (Homo sapiens) (UniProt P49841)
Glycogen synthase kinase-3 beta (Homo sapiens), sequence (P49841 whole entry, looked up): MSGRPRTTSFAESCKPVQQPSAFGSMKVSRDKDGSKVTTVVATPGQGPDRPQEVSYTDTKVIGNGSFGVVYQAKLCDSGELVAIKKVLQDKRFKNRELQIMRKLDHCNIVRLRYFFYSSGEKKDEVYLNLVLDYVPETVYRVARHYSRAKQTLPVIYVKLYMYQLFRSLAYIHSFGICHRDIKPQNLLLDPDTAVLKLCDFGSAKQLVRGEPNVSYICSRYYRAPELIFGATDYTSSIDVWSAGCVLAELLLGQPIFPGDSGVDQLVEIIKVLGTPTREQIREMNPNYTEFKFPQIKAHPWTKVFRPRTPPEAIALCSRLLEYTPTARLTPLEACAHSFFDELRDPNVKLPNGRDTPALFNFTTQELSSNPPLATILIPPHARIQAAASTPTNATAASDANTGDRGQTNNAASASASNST

[5] = target: Mitogen-activated protein kinase 1 (Homo sapiens) (UniProt P28482)
Mitogen-activated protein kinase 1 (Homo sapiens), sequence (P28482 whole entry): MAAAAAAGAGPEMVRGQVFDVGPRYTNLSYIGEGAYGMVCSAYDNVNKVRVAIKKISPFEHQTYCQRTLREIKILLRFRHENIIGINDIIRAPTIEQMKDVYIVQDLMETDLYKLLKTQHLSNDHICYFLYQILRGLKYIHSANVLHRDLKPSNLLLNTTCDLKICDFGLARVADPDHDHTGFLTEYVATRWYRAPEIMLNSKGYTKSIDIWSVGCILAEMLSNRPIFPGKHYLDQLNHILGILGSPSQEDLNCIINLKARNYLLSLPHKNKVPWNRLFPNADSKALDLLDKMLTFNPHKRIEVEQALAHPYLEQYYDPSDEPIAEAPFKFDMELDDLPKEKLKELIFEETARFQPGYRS

[6] = target: T1, Aurora kinase A (Homo sapiens) (UniProt O14965)
T1 sequence (whole entry): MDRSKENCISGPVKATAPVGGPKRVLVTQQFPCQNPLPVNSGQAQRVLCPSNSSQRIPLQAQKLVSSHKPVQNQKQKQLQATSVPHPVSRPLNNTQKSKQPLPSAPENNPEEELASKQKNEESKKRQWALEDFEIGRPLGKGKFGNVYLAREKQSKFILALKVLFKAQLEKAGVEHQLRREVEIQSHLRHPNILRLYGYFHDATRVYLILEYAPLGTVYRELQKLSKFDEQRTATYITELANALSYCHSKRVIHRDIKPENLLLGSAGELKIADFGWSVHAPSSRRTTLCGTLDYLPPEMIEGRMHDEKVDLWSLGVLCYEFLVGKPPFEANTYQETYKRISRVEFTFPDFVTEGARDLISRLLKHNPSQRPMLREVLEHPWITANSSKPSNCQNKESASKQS

Tyrosine-protein kinase ABL1 (Homo sapiens), sequence (P00519 whole entry): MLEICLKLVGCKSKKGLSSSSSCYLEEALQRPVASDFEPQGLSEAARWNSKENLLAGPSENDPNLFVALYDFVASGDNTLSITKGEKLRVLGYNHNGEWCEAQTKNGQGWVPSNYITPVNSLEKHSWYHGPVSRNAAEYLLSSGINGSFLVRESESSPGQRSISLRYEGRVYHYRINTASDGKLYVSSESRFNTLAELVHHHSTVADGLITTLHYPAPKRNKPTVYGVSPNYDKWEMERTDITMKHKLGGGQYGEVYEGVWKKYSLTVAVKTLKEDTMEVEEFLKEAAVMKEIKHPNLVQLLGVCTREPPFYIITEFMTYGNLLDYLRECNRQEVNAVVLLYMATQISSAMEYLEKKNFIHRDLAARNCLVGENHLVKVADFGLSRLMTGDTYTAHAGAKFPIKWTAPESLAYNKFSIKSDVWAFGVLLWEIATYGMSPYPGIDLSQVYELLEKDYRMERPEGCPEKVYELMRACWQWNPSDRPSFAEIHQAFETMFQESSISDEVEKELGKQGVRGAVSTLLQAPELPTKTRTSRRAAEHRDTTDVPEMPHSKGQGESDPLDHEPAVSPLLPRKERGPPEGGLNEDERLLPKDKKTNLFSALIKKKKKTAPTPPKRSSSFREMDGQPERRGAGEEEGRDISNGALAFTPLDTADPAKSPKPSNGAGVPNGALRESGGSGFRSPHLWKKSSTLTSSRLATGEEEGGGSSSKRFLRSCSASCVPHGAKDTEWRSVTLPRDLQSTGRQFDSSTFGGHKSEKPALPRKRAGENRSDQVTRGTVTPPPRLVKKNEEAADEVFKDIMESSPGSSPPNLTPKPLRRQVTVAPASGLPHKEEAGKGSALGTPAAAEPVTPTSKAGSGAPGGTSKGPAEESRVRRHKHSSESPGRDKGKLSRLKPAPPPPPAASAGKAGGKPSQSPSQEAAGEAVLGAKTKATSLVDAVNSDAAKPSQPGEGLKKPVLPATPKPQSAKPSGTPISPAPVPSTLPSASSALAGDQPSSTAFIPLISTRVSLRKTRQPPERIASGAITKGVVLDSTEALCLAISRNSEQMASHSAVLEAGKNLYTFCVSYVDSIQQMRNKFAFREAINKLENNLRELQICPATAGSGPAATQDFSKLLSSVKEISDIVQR

| SMILES | ΔTm [1] | ΔTm [2] | ΔTm [3] | ΔTm [4] | ΔTm [5] | ΔTm [6] |
| --- | --- | --- | --- | --- | --- | --- |
| C=CC(=O)Nc1ccc(C(=O)Nc2[nH]nc3c2CN(C(=O)N[C@H](CN(C)C)c2ccccc2)C3(C)C)cc1 | 4.89 °C | 3.53 °C | 1.06 °C | 6.48 °C | 6.56 °C | 7.89 °C |
| Cn1c(C2(NC(=O)c3ccc4c(C5CCCC5)c(-c5ncc(Br)cn5)n(C)c4c3)CCC2)nc2ccc(/C=C/C(=O)O)cc21 | -0.54 °C and 0.85 °C | -2.05 °C and -1.62 °C | -3.08 °C and -1.06 °C | -3.92 °C and -2.25 °C | -2.08 °C and -0.58 °C | -1.12 °C and -3.19 °C |
| c1ccc(C2CCN(c3cnc4c(N5CCOCC5)nccn34)CC2)cc1 | 0.01 °C | 0.19 °C | 0.18 °C | -0.6 °C | 0.57 °C | -0.14 °C |
| CCOC(=O)c1cc2cc(-c3cc(C(=O)NCc4ccc(C(=O)O)cc4)nn3C)ccc2[nH]1 | 0.13 °C | -0.6 °C | 0.53 °C | 0.78 °C | -0.1 °C | 1.73 °C |
| O=C1COc2cc(C(=O)N(Cc3ccc(C(=O)Nc4ccncn4)cc3)C3CC3)ccc2N1 | 0.5 °C | 0.47 °C | -0.01 °C | -0.19 °C | 0.31 °C | 0.08 °C |
| Cn1cc(-n2cnc3c(NCc4nc5cc(Cl)c(Cl)cc5[nH]4)nc(N4CCOCC4)nc32)cn1 | -0.15 °C | 0.06 °C | -0.03 °C | 2.12 °C | -0.02 °C | 0.53 °C |
| Cc1ncsc1-c1ccc(CNC(=O)[C@@H]2C[C@@H](O)CN2C(=O)[C@@H](NC(=O)CCCCNC(=O)c2ccc(-c3ccc(N4CCN(C)CC4)c(NC(=O)c4c[nH]c(=O)cc4C(F)(F)F)c3)cc2)C(C)(C)C)cc1 | -3.44 °C | 1.06 °C | 0.88 °C | -0.58 °C | -2.62 °C | 0.62 °C |
| Cc1nccc(COC(=O)N2C[C@@H]3[C@@H](CNC(=O)c4ccc5[nH]nnc5c4)[C@@H]3C2)n1 | -0.16 °C | 0.19 °C | 0.34 °C | 0.22 °C | 0.26 °C | -0.07 °C |
| O=C(O)CCC/C=C\C[C@@H]1[C@@H](/C=C/[C@@H](O)COc2cccc(C(F)(F)F)c2)[C@H](O)C[C@@H]1O | 0.54 °C | 0.59 °C | 0.07 °C | 0.65 °C | -0.39 °C | -0.25 °C |
| CCS(=O)(=O)c1cc2cc(C[C@@](O)(CC(C)(C)c3ccc(F)cc3C(N)=O)C(F)(F)F)[nH]c2cn1 | -0.47 °C and 0.04 °C | 0.64 °C and 0.86 °C | 0.37 °C and 0.15 °C | -0.42 °C and -0.19 °C | -0.08 °C and 0.35 °C | -0.24 °C and 0.19 °C |
| Oc1c(CN2CCCC2)cc(COCc2ccccc2)c2cccnc12 | 0.07 °C | 0.07 °C | 1.22 °C | -0.76 °C | 0.33 °C | -1.78 °C |
| COc1cc2ncnc(Nc3ccc(F)c(Cl)c3)c2cc1OCCN(C)C[C@H](C)O | 2.95 °C | 0.34 °C | 1.99 °C | -0.21 °C | 0.43 °C | 0.41 °C |
| CN(C)C/C=C/C(=O)Nc1cccc(S(=O)(=O)N2CCC(NC(=O)c3n[nH]cc3NC(=O)c3c(Cl)cc(Cl)cc3Cl)CC2)c1 | 3.66 °C | 11.4 °C | 2.28 °C | 10.9 °C | 1.34 °C | 2.6 °C |
| N#CN1CC[C@H](C(=O)Nc2nc3c(s2)CN(C(=O)CN=[N+]=[N-])CC3)C1 | 0.16 °C | 0.34 °C | 0.24 °C | -0.2 °C | 0.64 °C | -0.99 °C |
| COc1cc(N2CCN(C)CC2)ccc1Nc1ncc2c(n1)N(C)c1ccccc1C(=O)N2CC(F)(F)F | 0.67 °C | -0.65 °C | 0.47 °C | -0.83 °C | 0.11 °C | 0.18 °C |
| Nc1ncc2c(n1)-c1c([nH]c3ccc(C4=CCOCC4)cc13)CCC2 | 0.44 °C | 1.02 °C | 2.29 °C | 0.71 °C | -0.03 °C | 1.93 °C |
| Cn1ccc(Cn2cnc(-c3ccc(F)cc3)c2-c2ccnc3[nH]ccc23)n1 | 0.71 °C | 0.42 °C | 6.32 °C | -0.53 °C | 0.21 °C | -0.97 °C |
| CN1CCN(c2ccc(-n3cc(-c4ccncc4OCC4CCNCC4)cn3)cc2)CC1 | 1.5 °C | 1.21 °C | 1.48 °C | -0.06 °C | 0.53 °C | -0.52 °C |
| CC1CCN(C(=O)[C@H](CCn2cccc2C#N)NS(=O)(=O)c2cccc3[nH]ccc23)CC1 | 0.43 °C | 0.31 °C | 0.54 °C | 0.64 °C | 0.72 °C | -0.11 °C |
| COc1cc(C(=O)NCCOCCOCCOCC(=O)N[C@H](C(=O)N2C[C@H](O)C[C@H]2C(=O)NCc2ccc(-c3scnc3C)cc2)C(C)(C)C)ccc1Nc1ncc(C(F)(F)F)c(Oc2cccc3c2C(=O)CC3)n1 | -0.62 °C | -0.81 °C | 0.41 °C | 0 °C | -8.23 °C | 1.75 °C |
| COCCNC1CCC(Nc2cc(-c3csc(NCC4(C#N)CCOCC4)n3)c(Cl)cn2)CC1 (stereo not drawn) | 0.32 °C | 1.7 °C | 2.18 °C | 6.51 °C | 0.43 °C | 1.44 °C |
| CNc1nc(-c2ccc3c(N)n[nH]c3c2)cc(N2C[C@@H](C(=O)NC3CCCCC3)CC[C@H]2C)n1 | 0.49 °C | -0.54 °C | 0.18 °C | 0.25 °C | 0.38 °C | 2.89 °C |
| O=C(Nc1ccccc1C(=O)O)c1cc(S(=O)(=O)c2ccccc2)ccc1Cl | 0.07 °C | 1.6 °C | 0.6 °C | 0.85 °C | 0.86 °C | 1.09 °C |
| COc1ccccc1[C@@H]1CNCCC12CCN(C(=O)[C@](OC)(c1ccccc1)C(F)(F)F)CC2 | 0.26 °C | 0.48 °C | 0.35 °C | -1.18 °C | -0.22 °C | -0.11 °C |
| NC(=O)c1ccc(-c2nc(-c3ccc4c(c3)OCCO4)c(-c3ccccn3)[nH]2)cc1 | 1 °C | -0.38 °C | 5.39 °C | -0.91 °C | 0.36 °C | -1.32 °C |
| CC(C)(C)c1cnc(CSc2cnc(NC(=O)C3CCN(CC(=O)NCCOCCOCCOCCNc4cccc5c4C(=O)N(C4CCC(=O)NC4=O)C5=O)CC3)s2)o1 (stereo not drawn) | -2.84 °C | 9.12 °C | 0 °C | 10.8 °C | 0.99 °C | 7.5 °C |
| Cn1c(Nc2c(Cl)cccc2Cl)nc2ccc3nc[nH]c(=O)c3c21 | 9.85 °C | 0.91 °C | 0.64 °C | 1.08 °C | 0.09 °C | 1.49 °C |
| CN1CCN(c2ccc(Nc3ncc4cc5n(c4n3)C3(CCCCC3)CNC5=O)nc2)CC1 | 0.17 °C | 0 °C | -0.03 °C | 0.02 °C | 0.18 °C | 0.38 °C |
